# Source: PubChem BioAssay (National Center for Advancing Translational Sciences (NCATS))
# TDP1 inh = TDP1 (human) enzyme inhibition; Q9NUW8; recombinant TDP1, AlphaScreen DNA substrate cleavage; Potency, µM (doses to about 130 µM), without a hit: at the highest dose activity change, negative = inhibition, most hits filed as inhibitors; 350,000 compounds, 0.28% hits; AID 485290; note: potency is the fitted concentration of half-maximal effect; nearly all actives have a fitted effect of over 40% in size
#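 Signal: AlphaScreen proximity between streptavidin donor and anti-FITC acceptor beads on intact substrate. Reaction: Tdp1 1 nM, substrate 15 nM final, 5 min RT after 15 min compound preincubation.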
# TDP1 cell noCPT = qHTS for Inhibitors of human tyrosyl-DNA phosphodiesterase 1 (TDP1): qHTS in cells in absence of CPT; 420,000 compounds, 15% hits; AID 686978, 2013; Potency, µM (series often up to 46.2 µM), inactives show top-dose activity change, negative = growth inhibition, usual class: inhibitors; DT40 Tdp1-/- hTDP1 cells, no CPT, ATP luminescence, 48 h; note: potency is the fitted concentration of half-maximal effect; nearly all actives have a fitted effect of over 55% in size
#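 Readout: luminescence from CellTiter-Glo after 30 min in the dark at RT. Cells: DT40 Tdp1-/- with stable hTDP1, 400/well. Exposure: compounds alone, ≥48 hr, 37 °C.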
# Six1-Eya2 inh = inhibitors of human Six1/Eya2 interaction. Q15475+O00167. AlphaScreen GST-Six1/His-Eya2 binding, biochemical; stronger effect = lower value. activity change, % (no concentration beside the values). 360,000 compounds, 0.56% hits. AID 651725; in the data active = activity change below about -65%; inconclusive = mostly about -30% to -63%
# Target sequence (O00167 whole entry, looked up): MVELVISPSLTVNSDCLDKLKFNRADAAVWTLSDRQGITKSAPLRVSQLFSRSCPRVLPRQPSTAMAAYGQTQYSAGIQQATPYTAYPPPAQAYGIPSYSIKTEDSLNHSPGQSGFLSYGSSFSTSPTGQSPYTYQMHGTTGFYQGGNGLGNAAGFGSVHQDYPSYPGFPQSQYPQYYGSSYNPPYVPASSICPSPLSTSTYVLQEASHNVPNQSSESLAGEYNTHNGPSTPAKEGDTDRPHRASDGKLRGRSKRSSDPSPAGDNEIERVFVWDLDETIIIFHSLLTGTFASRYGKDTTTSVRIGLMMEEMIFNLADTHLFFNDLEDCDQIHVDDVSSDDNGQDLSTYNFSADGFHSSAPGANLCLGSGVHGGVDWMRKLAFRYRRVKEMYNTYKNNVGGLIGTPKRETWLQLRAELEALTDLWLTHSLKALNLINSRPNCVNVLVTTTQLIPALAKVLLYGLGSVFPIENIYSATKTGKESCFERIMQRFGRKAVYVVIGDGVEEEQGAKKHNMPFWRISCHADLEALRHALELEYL
# Target sequence (Q15475 whole entry, looked up): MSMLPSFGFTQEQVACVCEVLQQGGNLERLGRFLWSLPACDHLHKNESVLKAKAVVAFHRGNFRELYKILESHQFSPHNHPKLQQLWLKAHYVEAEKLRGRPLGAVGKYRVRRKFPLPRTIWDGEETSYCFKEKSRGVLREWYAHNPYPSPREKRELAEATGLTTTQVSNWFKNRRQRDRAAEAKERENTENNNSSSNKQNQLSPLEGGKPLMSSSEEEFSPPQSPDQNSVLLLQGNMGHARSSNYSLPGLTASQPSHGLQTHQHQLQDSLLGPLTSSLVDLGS
#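 Six1/Eya2 binding was read as AlphaScreen signal after compounds were pinned into GST-Six1 plus His-tagged Eya2 (5X stock 250/500 nM) in pH 8.0 Tris/NaCl/TCEP buffer, beads added, then incubated 1 h, 37 C, dark.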
# DT40 TDP1 CPT = DT40-hTDP1 cell growth loss with CPT; chicken DT40 Tdp1-/-;hTDP1 cells + 20 nM CPT, ATP luminescence, 48 h; Potency, µM (highest dose often 46.2 µM), without a hit: top-dose activity change, negative = growth inhibition, most hits filed as inhibitors; 420,000 compounds, 12% hits; note: potency is the fitted concentration of half-maximal effect; nearly all actives have a fitted effect of over 55% in size
#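 Chicken DT40 Tdp1-/- cells stably complemented with human TDP1 were seeded at 400 cells/well in medium containing 20 nM camptothecin, exposed to pin-transferred compounds, and grown at 37 °C for at least 48 hr. Viability was read as ATP luminescence.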
# IL-1B inflam inh = inhibitors of inflammasome signaling (IL-1 beta secretion); THP-1 LPS/ATP IL-1B secretion, AlphaLISA, 16 h; stronger effect = lower value; activity change, % at 57.5 µM; 360,000 compounds, 4.7% hits; AID 743279; in the data active = activity change below about -50%; inconclusive = mostly about -30% to -49%
#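 THP-1 cells pretreated 1 hr with compounds (up to 57.5 uM final), then stimulated with LPS (250 ng/mL final) plus ATP (1.25 mM final); secreted IL-1B measured by AlphaLISA after 16 hr, decreased signal indicating inhibition.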
# CtBP-E1A inh = inhibitors of CtBP/E1A interaction. AlphaScreen GST-E1A/His-CtBP binding, 1536-well; stronger effect = lower value. activity change, % (test concentration not listed). 340,000 compounds, 0.49% hits; in the data active = activity change below about -65%; inconclusive = mostly about -30% to -63%
#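 Homogeneous bead-based format: GST-tagged E1A captured on glutathione donor beads, His-tagged CtBP on nickel acceptor beads; compounds precede bead addition by 2 h at 37 °C.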
# * hit, by the source's call; ? = inconclusive; · = not tested or not shown; [ ] = another dose, or the depositor's remark. Shown are actives, neighbours in structure and some others; about 18% of the full set was active somewhere. Unless noted, calls come from the whole dose curve; as a rule, active = well fitted curve in the direction sought with a large enough effect; inconclusive = small, poorly fitted or top-dose-only effect, or another doubt; inactive = no such curve, though single readings can be large; an effect the other way counts as inactive or inconclusive. % is set by controls: 0 for no effect and ±100 for the full control effect.
SMILES,TDP1 inh,TDP1 cell noCPT,Six1-Eya2 inh,DT40 TDP1 CPT,IL-1B inflam inh,CtBP-E1A inh
Cc1cc(=O)oc2ccc(OCC(=O)N(Cc3ccc(F)cc3)Cc3ccco3)cc12,·,?,-13.8,23.1µM*,-61.7*,-7.6
O=C(c1cnn2c(C(F)(F)F)cc(-c3cccs3)nc12)N1CCN(Cc2ccccc2)CC1,0.0%,14.6µM*,-13.5,?,?,-18.9
CC1OC(O[C@H]2CC[C@]3(C)C4C=C[C@]56OC[C@@]7(CC[C@@H](C)[C@H](C)C75)[C@H](O)C[C@@]6(C)[C@]4(C)CC[C@H]3C2(C)C)C(OC2OC(CO)C(O)C(O)C2OC2OCC(O)C(O)C2O)C(O)C1O (some centres not stated),1.2%,·,·,·,·,·
N#Cc1ccccc1COC(=O)c1ccc(Br)o1,4.9%,-0.2%,8.2,-12.9%,-27.4,2.3
Cc1ccc(Cc2c(-c3cccc(Br)c3)nc3ccc(Cl)cn23)cc1,·,18.4µM*,-0.1,?,17.8,5.9
COc1ccc(S(=O)(=O)N2CCOCC2)cc1NC(=O)CN(C)Cc1c(F)cccc1Cl,2.3%,20.6µM*,-11.2,?,-65.7*,-13.5
CCOC(=O)C1CCCN(CC(=O)Nc2nc(-c3ccccc3)cs2)C1 (configuration not stated),·,?,-0.3,?,14.1,8.5
COc1ccc(NS(=O)(=O)c2ccc(OC)c(NC(=O)CCC3CCCCC3)c2)cc1,3.2%,?,-5.1,-24.6%,0.0,-0.5
O=C(O)CN1C(=O)NC2(CCCc3ccccc32)C1=O (configuration not stated),10.7%,-12.7%,6.6,15.9%,-7.1,3.1
CCc1nc2ccc(C(=O)NCc3ccc(OC)cc3)cn2c1N(CC)CCN(C)C,·,-13.8%,6.6,1.9%,-11.2,-15.2
O=S(=O)(NCC(c1ccco1)N1CCc2ccccc2C1)c1ccc(Br)cc1 (configuration not stated),·,?,-0.9,?,-26.5,0.2
O=C1CSC(=S)N1/N=C/c1ccc2c(c1)OCCO2,·,?,-27.8,?,38.6,-81.8*
Cc1cccc(N(Cc2cc3ccccc3[nH]c2=O)C(=O)c2cccs2)c1,·,23.1µM*,-3.5,?,?,-12.6
CCCC(=O)NC(c1ccco1)c1cc([N+](=O)[O-])c2cccnc2c1O (configuration not stated),7.9%,-22.5%,-91.6*,-7.0%,90.3,·
O=C(C1CCN(S(=O)(=O)c2ccc(Cl)cc2)CC1)N1CCCC1,·,?,9.0,1.1%,1.3,-2.8
COc1cc(OC)cc(-c2nnc(NC(=O)CCS(=O)(=O)c3ccc(F)cc3)o2)c1,25.3%,?,-14.0,?,-65.8*,-24.4
COc1cccc(CNc2nccn(-c3cc(C)cc(C)c3)c2=O)c1,7.9%,?,·,?,·,·
C[C@]12CCC3c4ccc(O)cc4CCC3C1CC(O)C2O (some centres not stated),9.6%[56.1 µM],7.6%,·,1.6%,·,·
Cc1ccc(-c2cc(C(=O)N3CCN(c4ccc(F)cc4)CC3)c3ccccc3n2)o1,-2.0%,29.1µM*,-19.8,?,-3.8,-22.9
O=C(NCc1csc(-c2cccs2)n1)Nc1ccc(C(F)(F)F)cc1,3.7%,?,-1.1,5.5%,·,0.6
Fc1ccc(Nc2ncnc3onc(-c4ccc(Cl)cc4)c23)cc1Cl,-1.3%,18.4µM*,·,?,·,·
COc1ccc(-c2ccc3c(c2)S(=O)(=O)c2cccc(C(=O)NC4CCCC4)c2C3=O)cc1OC,0.0%,-21.7%,0.8,-29.7%,6.7,·
Cc1cc(C)cc(NC(=O)CCCn2c3ccccc3c(=O)c3ccccc32)c1,4.0%[12.3 µM],23.1µM*,·,?,·,·
CCC1C/C(=C\c2cc(OC)c(OC)cc2OC)C(=O)/C(=C/c2cc(OC)c(OC)cc2OC)C1 (configuration not stated),·,13µM*,?,?,-70.3*,-27.5
CCN(Cc1ccccc1)C(=O)c1ccccc1C,1.1%,?,4.5,-18.1%,1.3,1.4
SMILES,TDP1 inh,TDP1 cell noCPT,Six1-Eya2 inh,DT40 TDP1 CPT,IL-1B inflam inh,CtBP-E1A inh
COc1ccc(-n2ncc(C(=O)NCc3ccc4c(c3)OCO4)c2C2CCN(C(=O)OC(C)(C)C)CC2)cc1,7.4%,?,·,16.4µM*,·,·
O=C(COc1ccc(Br)cc1)N1CCC(c2ccccc2)C1 (configuration not stated),1.5%,?,13.2,?,-12.6,-0.7
O=S(=O)(NCCN1CCOCC1)c1ccc(F)c(Cl)c1,·,16.4µM*,-3.0,18.4µM*,-1.0,4.6
CCOC(=O)c1cnc(-n2nc(C)cc2C)nc1NC(C)c1ccccc1 (configuration not stated),10.3%[56.1 µM],4.61µM*,5.0,4.61µM*,-8.6,-3.6
COc1ccc(NC2=C(NC(C)=O)C(=O)c3ccccc3C2=O)cc1,·,18.4µM*,-9.2,13µM*,-5.3,-11.9
CC1(C(=O)NS(=O)(=O)c2cccs2)CCN1C(=O)C1CC1 (configuration not stated),·,-13.4%,3.2,-3.2%,14.1,3.9
Nc1nonc1-c1noc(CCCCCN2C(=O)c3ccccc3C2=O)n1,7.8%,-18.3%,-0.9,-7.7%,-9.8,-1.5
COc1cc(C(=O)Nc2ccc(S(=O)(=O)N3CCc4ccccc43)cc2)cc(OC)c1OC,4.0%,16.4µM*,-4.0,?,-11.1,-16.3
COc1ccc(NC(=O)c2ccco2)cc1NC(=O)c1cccs1,2.3%,-16.9%,-0.8,-1.8%,-8.1,8.9
CC(=O)c1ccc(OCC(=O)N(C)CC(=O)Nc2ccc(N3CCOCC3)cc2)cc1,0.4%[56.1 µM],0.1%,5.6,7.3%,29.6,-9.3
COc1ccc(Cl)c(-c2cc(C(=O)Nc3ccc(F)cc3)[nH]n2)c1,·,23.1µM*,-10.9,14.6µM*,?,-4.5
CCOc1ccc2[nH]c(=O)c(C(c3nnnn3Cc3ccco3)N3CCCC(C)C3)cc2c1 (configuration not stated),-6.7%,-25.6%,-8.1,?,-18.1,-13.8
CC#CC[N+](C)(C)CCCCCCCCCC,7.0%,1.84µM*,10.6,2.31µM*,-58.6*,11.8
Nc1nc(NCc2ccccc2)nc(NCCO)c1[N+](=O)[O-],·,?,4.5,?,21.0,·
CCc1nc2ccc(C(=O)Nc3cccc(NS(C)(=O)=O)c3)cn2c1N(C)CCCc1ccccc1,·,?,-1.7,?,-17.5,-4.0
Cc1ccc(S(=O)(=O)NCC(=O)OCC(=O)c2cc(C)n(-c3ccccc3)c2C)cc1,5.6%,-13.4%,-27.1,-17.1%,9.6,-9.2
C=CCc1ccccc1OCC(O)CN1CCN(c2ccc(OC)cc2)CC1 (configuration not stated),10.8%,?,?,16.4µM*,-22.5,-26.7
